Results from PubChem BioAssay AID808 (Columbia University Molecular Screening Center, 2007).
Hit rate of the full screen: of about 93,000 compounds, about 180 (0.19%) were called active.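 Rule for the calls: active = activation above the screen mean plus 3 SD, with well images confirming the hit on visual review (cut at about 28% in these data, passing the limit was not always enough); inconclusive = activation above that limit but images do not confirm it; inactive = activation not above that limit.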 What follows is part of a selection rich in actives, with near analogues and random picks from the rest.

Experiment: potentiators of TNFa-induced VCAM1 expression, primary screen, imaging, HUVEC, TNFa stimulus, immunofluorescence (AID 808);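 note: signal is the number of cytoplasmic VCAM-1 stained grains per positive cell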
Conditions: HUVEC TNFa-stimulated VCAM-1 immunofluorescence, high-content imaging; at 2 µM; stronger effect = higher value; scaled per plate to unstimulated/TNFa-only wells

activation, inactive:
CCOC(=O)N1CCN(C(=O)c2cc3c(ccc4ccccc43)oc2=O)CC1 -5.2%
CCOC(=O)c1ccc(NC(=O)CSc2ncccn2)cc1 21.4%
CC(C)OC(=O)c1cc(NC(=O)C2C3CCC(O3)C2C(=O)O)cc(C(=O)OC(C)C)c1 (configuration not stated) 15.7%
Cc1noc(C)c1CSCC(=O)Nc1nc2ccc(Oc3ccccc3)cc2s1 -4.3%
Cc1c(-c2ccccc2)nc(N)c(C#N)c1-c1cccs1 -3.7%
Cc1cc(NC(=O)COc2ccc(Cl)cc2Cl)n(CCC#N)n1 4.1%
O=C1CC(Sc2ncn[nH]2)C(=O)N1c1ccccc1 (configuration not stated) 4.7%
COC(=O)c1c(-c2cccs2)csc1NC(=O)CSc1ncnc2sc(C)c(C)c12 1.8%
CC(=O)c1ccc(OCCN2CCOCC2)cc1 -16.7%
COC(=O)c1sc2ncccc2c1OCc1ccc(Cl)cc1Cl -10.3%
Cc1[nH]n(-c2ccc(Cl)cc2)c(=O)c1/C=N/n1c(C)nc2ccccc2c1=O 9.2%
CCOC(=O)CCP(=O)(O)C(O)(c1ccccc1)c1ccccc1 -1.8%
CC1(C)C/C(=C(/C#N)C(N)=O)CCO1 3.2%
CCCN1C(=O)C(NS(=O)(=O)c2ccc(N)cc2)(C(F)(F)F)C(C(=O)OC)=C1C (configuration not stated) 1.5%
CC(N)C12CC3CC(CC(O)(C3)C1)C2 (configuration not stated) 1%
Cn1cc([N+](=O)[O-])c(C(=O)Nc2ccc3c(c2)OCCO3)n1 -36.8%
COc1ccc(C(C(=O)NCc2ccccc2)N(Cc2cccs2)C(=O)c2cnccn2)cc1 (configuration not stated) -2.8%
O=[N+]([O-])c1ccccc1OCCCCN1CCCCC1 -6.6%
CCN(CC(=O)NC(C)C)C(=O)CCNC(=O)c1ccc(Cl)cc1 -9.6%
CC(C)Nc1nc(N(c2ccccc2)c2ccccc2)nc(-n2ccnc2)n1 3.2%
Cc1ccc(S(=O)(=O)N2CCCC2C(=O)NCc2ccco2)cc1 (configuration not stated) 6.4%
C/C(=N\NC(=O)c1ccc(C)cc1)C1C(=O)c2ccccc2C1=O -6.4%
O=C(Nc1cc2c3c(c1)C1CCCC1CN3CC1CCCC21)c1ccc([N+](=O)[O-])cc1 (configuration not stated) -2.9%
CC(CCc1ccccc1)NC(=O)c1ccc(Br)o1 (configuration not stated) -95.4%
CSc1ccc(Cl)c(C(=O)OCC(=O)N2CC(C)OC(C)C2)c1 (configuration not stated) 4.1%
CCCNS(=O)(=O)c1ccc2c(c1)CCCN2C(C)=O -100%
COc1ccc(-n2nnnc2SCC(=O)c2ccc(OC)c(OC)c2)cc1 -6.6%
COc1cc(C)nc(N2CCCC(C(=O)NCC(C)C)C2)n1 (configuration not stated) 5.6%
Cc1cccc(N=C2NC(=O)CS2)c1C -97.1%
COc1ccc(-c2nnc(SCC(=O)NC3CCCCC3)o2)cc1OC -87.2%
CCOC(=O)NCc1ccc2c(c1)OCO2 -8.2%
CCC(c1nnnn1Cc1ccco1)N(CCc1ccccc1)Cc1cc2cccc(C)c2[nH]c1=O (configuration not stated) -0.4%
C/C(=C\C(=O)c1cccnc1)Nc1ccc(C)c(C)c1 -89.1%
CCCN1C(=O)C(NC(C)=O)c2cc(OC)ccc21 (configuration not stated) -5.9%
CCOC(=O)CSc1nc2c(c(=O)n(C)c(=O)n2C)n1Cc1ccccc1F -0.2%
COc1ccc(OC)c(NC(=O)CCN2CCC(C)CC2)c1 1.4%
Cc1ccc(C)c(NC2=NCC(=O)N2c2ccc3c(c2)OCCO3)c1 21.9%
Cn1c(=O)n(C)c2cc(CNc3ccc(N4CCOCC4)c(C(=O)O)c3)ccc21 -26.1%
C=C(Cl)COC(=O)C1C2C=CC(C2)C1C(=O)O (configuration not stated) 12.1%
O=C(CCCn1c(=O)[nH]c2cc(Cl)ccc2c1=O)NCCN1CCN(c2ccccc2)CC1 4%
Cc1cc(=O)oc(C)c1C(=O)NC1CC(C)(C)NC(C)(C)C1 12.6%
CCOC(=O)N1CCN(C(=O)CN(c2ccc(C)c(C)c2)S(=O)(=O)c2ccccc2)CC1 0.5%
Cc1nnc(SCC(=O)NC2CCCC2)s1 -13.9%
Cc1ccc(OCC(O)CN2CCN(CC(O)COc3ccc(C)cc3Cl)CC2)c(Cl)c1 (configuration not stated) -1.2%
C=CCn1c(COc2cccc3cccnc23)nnc1SCC(=O)OC -28.4%
O=C(Nc1ccc2nc3n(c(=O)c2c1)CCCCC3)c1ccccc1Cl -7.6%
O=C(Cc1ccc(-n2c(=O)[nH]c3ccccc3c2=O)cc1)N1CCN(c2cccc(Cl)c2)CC1 -1.2%
CCC(C)(C)n1nnnc1C(c1cccs1)N1CCN(c2nc3ccccc3s2)CC1 (configuration not stated) 0.6%

activation, active:
CCOc1ccc(N=C2NC(=O)S/C2=C\c2ccc(O)cc2)cc1 29.2%
CC(=O)c1cnn(-c2cc(Oc3ccc(F)cc3)ncn2)c1C 50.8%
CCN(CC(=O)Nc1ccc2c(c1)OCCO2)Cc1cc(=O)oc2cc(C)c(C)cc12 54.4%
CCCCN(C)C(=O)C1CCN(Cc2ccccn2)CC1 35.5%
